In one test the test system is CP266. Nature of the test: qHTS profiling for inhibitors of Plasmodium falciparum proliferation (AID 504749). Note: nearly all actives have a fitted effect of over 60% in size. Note: potency is the fitted concentration of half-maximal effect. Particulars: P. falciparum in erythrocytes, SYBR Green DNA, 72 h; series mostly up to 28.7 µM. The essentials: (§1)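 Each compound contacts P. falciparum-infected red blood cells for 72 h at 37 C; lysis buffer (Tris, EDTA, saponin, Triton X, SYBR Green I) is added and fluorescence measured next morning; values normalized to controls.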
A general note: In qHTS, concentration-response curves come from the screen itself.

The test system of another test is GB4. Described as above. Particulars: P. falciparum in erythrocytes, SYBR Green DNA, 72 h; series mostly up to 28.7 µM. The essentials: as §1
The subject of a further test is P93_24. Described as above. As to conditions: P. falciparum in erythrocytes, SYBR Green DNA, 72 h; series mostly up to 28.7 µM. The essentials:
as §1

Another test relates to PC15. The test is described as above. As to conditions: P. falciparum in erythrocytes, SYBR Green DNA, 72 h; series mostly up to 28.7 µM. The method in brief: as §1
For test [1], the target named is Ubiquitin carboxyl-terminal hydrolase 1 (Homo sapiens) (UniProt O94782). Nature of the test: Inhibitors of USP1/UAF1: Pilot qHTS (AID 504865).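 Note: rhodamine fluorescence freed from ubiquitin-rhodamine substrate followed over time; top concentration of the series differs between compounds; nearly all actives have a fitted effect of over 35% in size.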 The essentials:
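Enzyme-free wells gave the negative control, while test wells held 1nM USP1/UAF1 preincubated with compound for 15 min at room temperature. Ub-Rho at 150nM final started the reaction, and fluorescence at 480/540 nm was recorded kinetically.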

Another test deals with 3D7. Nature of the test: qHTS profiling for inhibitors of Plasmodium falciparum proliferation (AID 504749). Note: nearly all actives have a fitted effect of over 60% in size. Note: potency is the fitted concentration of half-maximal effect. As to conditions: P. falciparum in erythrocytes, SYBR Green DNA, 72 h; series mostly up to 28.7 µM. The essentials:
as §1

A further test relates to AA1029. The test is described as above. As to conditions: P. falciparum in erythrocytes, SYBR Green DNA, 72 h; series mostly up to 28.7 µM. The essentials:
as §1

A further test relates to ATS95. The description is as above. Particulars: P. falciparum in erythrocytes, SYBR Green DNA, 72 h; series mostly up to 28.7 µM. The essentials:
as §1

For the next test, the system named is CP203. Described as above. Particulars: P. falciparum in erythrocytes, SYBR Green DNA, 72 h; series mostly up to 28.7 µM. The essentials:
as §1

Another test has as its system CP211. The description is as above. Particulars: P. falciparum in erythrocytes, SYBR Green DNA, 72 h; series mostly up to 28.7 µM. The method in brief: as §1
The next test has as its system CP217. The test is described as above. As to conditions: P. falciparum in erythrocytes, SYBR Green DNA, 72 h; series mostly up to 28.7 µM. The method in brief: as §1
The test system of the next test is CP260. Described as above. As to conditions: P. falciparum in erythrocytes, SYBR Green DNA, 72 h; series mostly up to 28.7 µM. The method in brief: as §1
The test system of the next test is CP286. Described as above. As to conditions: P. falciparum in erythrocytes, SYBR Green DNA, 72 h; series mostly up to 28.7 µM. The essentials: as §1
Another test relates to CP335. The description is as above. Particulars: P. falciparum in erythrocytes, SYBR Green DNA, 72 h; series mostly up to 28.7 µM. The method in brief:
as §1

The test system of another test is Dd2. The test is described as above. As to conditions: P. falciparum in erythrocytes, SYBR Green DNA, 72 h; series mostly up to 28.7 µM. The method in brief:
as §1

A further test deals with JCK. The description is as above. Particulars: P. falciparum in erythrocytes, SYBR Green DNA, 72 h; series mostly up to 28.7 µM. The essentials:
as §1

A further test relates to PC26. The test is described as above. Particulars: P. falciparum in erythrocytes, SYBR Green DNA, 72 h; series mostly up to 28.7 µM. The essentials: as §1
A further test relates to TAB165. The description is as above. As to conditions: P. falciparum in erythrocytes, SYBR Green DNA, 72 h; series mostly up to 28.7 µM. The essentials:
as §1

A further test has as its system CP269. The test is described as above. As to conditions: P. falciparum in erythrocytes, SYBR Green DNA, 72 h; series mostly up to 28.7 µM. The method in brief: as §1
A further test has as its system FAB9. Described as above. Particulars: P. falciparum in erythrocytes, SYBR Green DNA, 72 h; series mostly up to 28.7 µM. The method in brief:
as §1

Records with an inconclusive call do not appear. Active and inactive are the calls of the source. Calls come from the whole dose curve; as a rule, active = well fitted inhibition curve with a large enough effect; inconclusive = small, poorly fitted or top-dose-only effect; inactive = flat fitted curve, though single readings scatter.

Chain of Ubiquitin carboxyl-terminal hydrolase 1 (Homo sapiens) (O94782 whole entry, looked up): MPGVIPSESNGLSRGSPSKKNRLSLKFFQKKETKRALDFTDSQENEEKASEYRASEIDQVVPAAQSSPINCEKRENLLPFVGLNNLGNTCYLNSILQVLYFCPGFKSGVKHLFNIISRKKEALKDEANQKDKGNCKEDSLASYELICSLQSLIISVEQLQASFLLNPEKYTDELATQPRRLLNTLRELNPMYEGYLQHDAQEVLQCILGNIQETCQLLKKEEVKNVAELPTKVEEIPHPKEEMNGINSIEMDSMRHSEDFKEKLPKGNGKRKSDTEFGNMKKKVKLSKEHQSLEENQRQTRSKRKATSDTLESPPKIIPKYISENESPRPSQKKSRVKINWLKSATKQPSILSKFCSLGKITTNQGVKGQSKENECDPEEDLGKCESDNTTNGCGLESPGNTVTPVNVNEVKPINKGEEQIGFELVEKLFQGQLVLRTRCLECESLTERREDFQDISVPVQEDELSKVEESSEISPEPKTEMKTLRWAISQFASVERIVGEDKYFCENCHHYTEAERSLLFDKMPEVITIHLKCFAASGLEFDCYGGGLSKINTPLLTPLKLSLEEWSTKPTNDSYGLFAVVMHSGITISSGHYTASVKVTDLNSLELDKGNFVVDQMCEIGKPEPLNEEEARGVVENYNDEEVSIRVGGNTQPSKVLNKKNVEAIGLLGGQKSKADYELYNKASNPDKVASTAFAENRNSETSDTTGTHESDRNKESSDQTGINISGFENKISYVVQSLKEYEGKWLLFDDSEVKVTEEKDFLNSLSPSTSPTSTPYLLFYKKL

As to `CCc1ccc2c(c1)N(C[C@H](C)CN(C)C)c1ccccc1S2`, the Potency entry in the test with CP266 and in the test on PC15 was “inactive” in each case. The values for the Potency with GB4 and in the test on P93_24 were 7.57 µM (active) and 7.94 µM (active), respectively.
On to `OC[C@H](S)CS`, for which the Potency result (in test [1]; with CP203; in the test on CP211; in the test with CP217; in the test with CP266; with PC26) was “inactive” throughout. The Potency result in the test with TAB165 is “inactive”. Further, the Potency with 3D7 was 3.16 µM (active); in the test with AA1029 it was 10 µM (active); in the test with ATS95, 12.6 µM (active); in the test with CP260, 0.891 µM (active); with CP286, 3.16 µM (active); in the test on CP335, 3.38 µM (active). In addition, the Potency in the test on Dd2 is 2.24 µM (active); with JCK, 10 µM (active); with PC15, 3.16 µM (active).
For the compound `O=C(O)[C@@H](S)[C@H](S)C(=O)O`, the Potency with 3D7 is 8.91 µM (active); with AA1029 it was 10 µM (active); in the test on ATS95 it was 6.31 µM (active); in the test with CP203 it was 10.7 µM (active); with CP211, 6.75 µM (active); with CP217 it was 6.31 µM (active). For the same compound, the Potency was 5.01 µM (active) in the test on CP260; 9.53 µM (active) with CP266; 6.75 µM (active) with CP269; 7.08 µM (active) with CP286; 6.75 µM (active) in the test with CP335; 11.2 µM (active) with FAB9. The Potency is 13.5 µM (active) with GB4; 11.2 µM (active) with JCK; 4.47 µM (active) with P93_24; 8.49 µM (active) in the test on PC26; 11.2 µM (active) in the test on TAB165.
As for `Cc1nnc(SCC2=C(C(=O)O)N3C(=O)[C@@H](NC(=O)Cn4cnnn4)[C@@H]3SC2)s1`, the Potency result in test [1] is “inactive”.
For the compound `N[C@H](COP(=O)(O)O)C(=O)O`, the Potency result (in test [1]; with 3D7; with AA1029; with ATS95; with CP203; in the test on CP211) was “inactive” throughout. Also, the Potency entry in the test on CP217, in the test with CP260, in the test on CP266, in the test on CP269, with CP286 and in the test on CP335 was “inactive” each time. Besides, the Potency result with Dd2, in the test on FAB9, in the test with GB4, in the test on JCK, in the test with P93_24 and with PC15 was “inactive” throughout. Also, the Potency result in the test with PC26 and in the test on TAB165 was “inactive” in each case.
On to `COc1cc2nc(N(C)CCCNC(=O)[C@@H]3CCCO3)nc(N)c2cc1OC`, for which the Potency result (in test [1]; with 3D7; in the test on AA1029; in the test with ATS95; in the test on CP203; with CP211) was “inactive” each time. The Potency result with CP217, in the test on CP260, with CP269, with CP286, in the test with CP335 and with Dd2 was “inactive” in each case. Besides, the Potency result in the test with FAB9, with GB4, in the test with JCK, in the test on P93_24, with PC15 and with PC26 was “inactive” throughout. Further, in the test on TAB165, the Potency entry is “inactive”.
For the compound `CC(=O)N1CCN(c2ccc(OC[C@@H]3CO[C@@](Cn4ccnc4)(c4ccc(Cl)cc4Cl)O3)cc2)CC1`, the Potency entry with 3D7, in the test with AA1029, with ATS95, in the test on CP211, in the test on CP217 and in the test on CP260 was “inactive” each time. The Potency entry in the test on CP269, with Dd2, with FAB9 and in the test on JCK was “inactive” each time.
`C[N+]1(C)[C@@H]2CC(OC(=O)[C@@H](CO)c3ccccc3)C[C@@H]1[C@H]1O[C@H]12` (stereo partly specified): the Potency entry (in test [1]; in the test with 3D7; in the test on AA1029; with CP203; in the test on CP211; with CP217) was “inactive” in each case. Besides, the Potency result in the test on CP260, with CP266, with CP269, in the test on CP286, in the test on CP335 and with Dd2 was “inactive” in each case. Moreover, the Potency entry with FAB9, in the test with GB4, in the test on JCK, in the test on P93_24, in the test with PC15 and with PC26 was “inactive” each time. In addition, the Potency entry in the test on TAB165 was “inactive”.

These data come from PubChem BioAssay (NCATS).
